Shown are actives, neighbours in structure and some others; about 19% of the full set was active somewhere.
TDP1 cell CPT: DT40-hTDP1 cell growth loss with CPT | chicken DT40 Tdp1-/-;hTDP1 cells + 20 nM CPT, ATP luminescence, 48 h | Potency, µM (highest dose often 46.2 µM), without a hit: top-dose activity change, negative = growth inhibition, actives largely listed as inhibitors | 420,000 compounds, 12% hits; further: nearly all actives have a fitted effect of over 55% in size
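Chicken DT40 Tdp1-/- cells stably complemented with human TDP1 were seeded at 400 cells/well in medium containing 20 nM camptothecin, exposed to pin-transferred compounds, and grown at 37 °C for at least 48 hr. Viability was read as ATP luminescence.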
HT1080 IDH1KD tx: toxicity to HT-1080 IDH1 knockdown cells (counter line). HT-1080 IDH1 knockdown viability, ATP luminescence, 48 h. Potency, µM (doses to about 46.1 µM), for the others: top-dose activity, negative = toxicity, usual class: cytotoxic. 360,000 compounds, 2% hits. AID 686971;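 further: 0% = DMSO wells and -100% = cell-free medium wells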
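In this qHTS, HT-1080 cells depleted of IDH1 are exposed for 48 h at 37 °C to compound titrations. Toxicity is scored from CellTiter-Glo luminescence, with DMSO as full viability and medium alone as none.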
HT1080-NT tox: kills 2HG-producing HT-1080-NT fibrosarcoma cells; AID 686970; HT-1080-NT fibrosarcoma viability, CellTiter-Glo ATP luminescence, 48 h; Potency, µM (titrated, usually from 46.1 µM), for the others: at the highest dose activity, negative = less viability, hits mostly cytotoxic; 360,000 compounds, 1.6% hits;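 further: NT is the 2HG producing partner of a matched IDH1 knockdown line; 0% = DMSO-treated cells and -100% = media-only wells without cells; nearly all actives have a fitted effect of over 55% in size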
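750 cells/well, RPMI + 5% FBS; 2 h settle, compound pin-transfer, 48 h at 37 degrees C. CellTiter-Glo 10 min RT, luminescence. Normalized to DMSO and media-only wells.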
DT40 TDP1 no CPT: qHTS for Inhibitors of human tyrosyl-DNA phosphodiesterase 1 (TDP1): qHTS in cells in absence of CPT. 420,000 compounds, 15% hits. DT40 Tdp1-/- hTDP1 cells, no CPT, ATP luminescence, 48 h. AID 686978, 2013. Potency, µM (top dose mostly 46.2 µM), inactives show at the highest dose activity change, negative = growth inhibition, actives largely listed as inhibitors; further: nearly all actives have a fitted effect of over 55% in size
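Camptothecin absent (DMSO only). Human TDP1-complemented DT40 knockout cells, 400 cells/well, 37 °C for minimum 48 hr; ATP measured via CellTiter-Glo, 30 min dark incubation, luminescence.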
KB-3-1 tox: KB-3-1 parental cell cytotoxicity | 400,000 compounds, 1.4% hits | Potency, µM (titrated, usually from 46.1 µM), usual class: cytotoxic | KB-3-1 viability, CellTiter-Glo ATP luminescence, 72 h; further: nearly all actives have a fitted effect of over 60% in size
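Parental KB-3-1 viability, qHTS format: 72 h compound exposure, 37 °C; CellTiter-Glo; media-only wells and DMSO plates as controls; concentration-effect fits on corrected data.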
KB-V1 cytotox: kills drug-selected multidrug resistant KB-V1 cells; KB-V1 MDR cells viability, CellTiter-Glo, 72 h; Potency, µM (top dose mostly 46.1 µM), hits mostly cytotoxic; 400,000 compounds, 3.4% hits; AID 1347076; further: nearly all actives have a fitted effect of over 60% in size
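KB-V1 cells (P-gp-expressing MDR subline of KB-3-1) in phenol-red-free DMEM with 10% FBS were exposed to library compounds over a concentration series for 72 h at 37 degrees C. Viability read by CellTiter-Glo luminescence; concentration-effect curves fitted after normalization.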
* = called active by the depositor; i = inactive; ? = inconclusive; . = no result shown; [ ] = remark or other dose. The call rests on the fitted dose curve; in most records, active means well fitted curve in the direction sought with a large enough effect; inconclusive means small, poorly fitted or top-dose-only effect, or another doubt; inactive means no such curve, though single readings can be large; an effect the other way counts as inactive or inconclusive. Unless noted, on the % scale 0 is the no-effect control and ±100 the full control effect; potency means the concentration at half of the fitted maximal effect.

SMILES	TDP1 cell CPT	HT1080 IDH1KD tx	HT1080-NT tox	DT40 TDP1 no CPT	KB-3-1 tox	KB-V1 cytotox
Cn1cc(-c2cc3n(n2)CCC(=O)N3CCCC(=O)Nc2ccccc2Cl)c2ccccc21	18µM*	.	.	18µM*	i	i
Cn1c(=O)c2cc(NC(=S)NCc3ccccc3F)ccc2n1Cc1cccc(C(F)(F)F)c1	21µM*	0%	-11%	?	i	i
C=CCn1c(SCC(=O)N(CC)C2CCS(=O)(=O)C2)nc2scc(-c3ccccc3)c2c1=O (stereo not drawn)	?	6%	2%	?	i	10µM*
CCn1nc(C)c(Br)c1C(=O)Sc1ccccc1Cl	3.7µM*	?	16µM*	4.6µM*	i	i
CC1CCCN(CC(=O)Nc2ccc(S(=O)(=O)N3CCCCCC3)cc2)C1 (stereo not drawn)	?	?	22µM*	?	i	?
CCOC(=O)c1c(C)n(C)c2c(C)cc(O)c(OC(C)=O)c12	9.2µM*	22%	19%	13µM*	i	i
CC(=O)N1CCC2(CC1)CCN(c1cccc(-c3ccccc3)c1)CC2	?	.	.	21µM*	.	.
COC(=O)c1cnc(Oc2c(Cl)cc(N)cc2Cl)cc1C(F)(F)F	?	16µM*	?	15µM*	i	i
Cc1ccc(C(=O)NC2CCCC2)cc1S(=O)(=O)N1CCCCC1	-22%	-7%	-4%	11%	i	i
COc1cccc(NC(=O)Cn2c(=O)n(-c3ccccc3)c(=O)c3c2c2cc(OC)ccc2n3C)c1	-13%	.	.	-9%	i	i
CC(=O)N1c2c(cc(Br)cc2S(=O)(=O)N2CCN(C(=O)c3ccco3)CC2)CC1C (stereo not drawn)	21µM*	0%	4%	18µM*	i	?
O=C(COc1cccc2cccnc12)N/N=C/c1cccn1-c1ccc(F)cc1	?	-18%	2%	?	i	i
O=C(COC(=O)/C=C/c1ccc(S(=O)(=O)N2CCOCC2)cc1)NCc1ccc(Cl)cc1	?	0%	-3%	26µM*	i	i
Oc1ccc(NCc2ccccc2OCc2ccccc2F)cc1	18µM*	-28%	?	16µM*	?	?
CN(C)C1=NC[C@H](Cc2ccccc2)N1CCCCc1ccccc1	?	-21%	-28%	21µM*	?	i
c1ccc(-c2ccc(-n3ccnc3)cc2)cc1	26µM*	14%[9.24 µM]	?	?	i	?
Oc1c(C(c2ccccc2)N2CCOCC2)ccc2ccccc12 (stereo not drawn)	8.2µM*	-19%	-14%	9.2µM*	?	i
CN(CC(=O)Nc1ccccc1Oc1ccccc1)Cc1ccccc1F	?	-1%	1%	?	i	?
CN(CCCNC(=O)C1CCC(=O)N1Cc1ccccc1Cl)c1ccccc1 (stereo not drawn)	-21%	-16%	-2%	?	i	23µM*
COc1ccc(OC(=O)/C=C/c2ccc([N+](=O)[O-])cc2)cc1	-17%	8%	9%	?	i	i
CC(=O)c1nc2ccccc2n1CCc1ccccc1	-29%	8%	10%	-20%	i	i
CCc1nnc(SCc2nc(-c3ccc(OC)cc3)oc2C)c2cc3sccc3n12	-22%	.	.	-14%	.	.
CSc1ccc(-c2cc3c(c4c2ccn4C)C2CCC3O2)cc1 (stereo not drawn)	?	-23%	-19%	?	i	i
CC(C)C[C@H](NC(=O)c1nc[nH]c1C(=O)NCc1ccccc1)C(=O)OC(C)(C)C	?	-26%	-3%	?	i	i
COc1ccc(SC[C@H](CC(C)C)N2CCN(CCc3ccccc3)CCC2=O)cc1	15µM*	-21%	?	18µM*	?	i
SMILES	TDP1 cell CPT	HT1080 IDH1KD tx	HT1080-NT tox	DT40 TDP1 no CPT	KB-3-1 tox	KB-V1 cytotox
CC1=NN(c2nc(-c3ccc(C)cc3)cs2)C(=O)C1N=Nc1ccc(C(N)=O)cc1 (stereo not drawn)	4.6µM*	?	-19%	5.2µM*	i	i
COc1cc(SC#N)ccc1N=Cc1c(C)[nH]n(-c2cccc3ccccc23)c1=O	10µM*	13%	1%	10µM*	i	i
O=C(C[n+]1cnn(CC(=O)c2ccc(Cl)cc2Cl)c1)c1ccc([N+](=O)[O-])cc1	?	-14%	-15%	?	18µM*	i
COc1ccc(N2CCN(Cc3cc(=O)c(OCC(=O)Nc4ccccc4)co3)CC2)cc1	?	28%	21%	?	i	i
C#Cc1ccc([C@H]2C=C(C(=O)NCc3nc4ccccc4[nH]3)O[C@@H](OCC)[C@@H]2CCCO)cc1	?	3%	0%	?	i	?
CCN(CC)c1ccc(NC2=C(Cl)C(=O)c3ccccc3C2=O)cc1	10µM*	?	?	13µM*	?	?
Cc1cccc(-c2nc3c(c(SCC(=O)N4CCOCC4)n2)Cc2c(CO)cnc(C)c2O3)c1	?	?	?	3.7µM*	15µM*	i
Cc1cccc(N(CC(=O)NCC2CCCO2)C(=O)CCC(=O)Nc2nccs2)c1 (stereo not drawn)	9%	9%	9%	-5%	i	i
Cc1nn(-c2ccccc2)c2c1N(CC(=O)N1CCN(c3ccccc3F)CC1)C(=O)CS2	18µM*	.	.	?	i	i
Cc1cc(C)n2ncc(/C(N)=N/OC(=O)Nc3ccc(Cl)cc3)c2n1	-2%	-23%	-11%	5%	i	i
CCCN(C(=O)COC(=O)CCOc1ccccc1C)c1c(N)n(Cc2ccccc2)c(=O)[nH]c1=O	-11%	10%	-7%	-10%	i	i
Cc1ccccc1NCCNc1ccccc1C	17%	11%	1%	-1%	i	i
O=C(CSc1nnc(CNC(=O)C23CC4CC(CC(C4)C2)C3)n1-c1ccc(F)cc1)Nc1ccccc1	?	-27%	-21%	?	i	?
CCOc1ccccc1NC(=O)c1c(NC(=O)c2ccncc2)sc2c1CCC(C(C)(C)C)C2 (stereo not drawn)	-23%	.	.	-17%	i	i
O=C(CN1C(=O)COc2ccc(S(=O)(=O)Nc3ccccc3)cc21)NCc1ccccc1Cl	?	.	.	?	i	i
Cc1ccc(Cl)cc1NC(=O)N(C)CCO	-1%	-3%	-3%	-17%	i	i
Cn1nc(C(F)(F)F)c(-c2cccc(C(F)(F)F)c2)c1NC(=O)c1ccco1	-29%	3%	-1%	-22%	i	i

Assay outcomes: PubChem BioAssay, National Center for Advancing Translational Sciences (NCATS)
